Bioassay records deposited in PubChem by National Center for Advancing Translational Sciences (NCATS).
Only some compounds are listed: those with a hit (about 1.1% of all), similar ones and a draw of the others.
HttQ103 aggreg – inhibitors of mutant huntingtin aggregate formation in PC12 cells; PC12 HttQ103-GFP aggregates, Acumen cytometry, 40 h; Potency, µM (highest dose often 46.1 µM), inactives show at the highest dose activity change, negative = inhibition, actives largely listed as inhibitors; actives 1.1% (n = 220,000); AID 1688; also: % is scaled to controls: 0 for no effect and ±100 for the full control effect; nearly all actives have a fitted effect of over 60% in size
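Using laser scanning cytometry, GFP-positive aggregates were counted after lysis of PC12 cells induced with 100 nM tebufenozide to express HTT exon 1 Q103–GFP. Compounds were tested in titration.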
NPSR antag – neuropeptide S receptor (human) antagonism, cAMP; Q6W5P4; CHO-NPSR cells, cAMP TR-FRET, antagonist mode; Potency, µM (doses to about 38.3 µM), for the others: at the top dose activity change, negative = inhibition, usual class: inhibitors; actives 1% (n = 220,000); AID 1461; also: % is scaled to controls: 0 for no effect and ±100 for the full control effect; nearly all actives have a fitted effect of over 50% in size
HTT ATP protect – protects HTT-Q103 PC12 cells, measured by ATP | Potency, µM (titrated, usually from 56.4 µM), for inactives: cytoprotection (ATP increase), actives largely listed as activators | PC12 HTT-Q103 induced, cytoprotection, ATP luminescence, 40 h | AID 1471 | actives 0.14% (n = 230,000); also: % of control where 0% means no effect; nearly all actives have a fitted effect of over 45% in size
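Readout: ATPlite luminescence (ATP level). Model: stable PC12, inducible Htt exon1 Q103-GFP. Inducer: tebufenozide, 100 nM final. Compounds: dose series. No G418 in medium.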
mIDH1 inhibitor – blocks human mutant IDH1 R132H enzyme; IDH1-R132H enzyme, NADPH consumption, diaphorase/resazurin fluorescence; Potency, µM (highest dose often 76.6 µM), for the others: at the highest dose activity change, negative = inhibition, actives largely listed as inhibitors; actives 0.093% (n = 390,000); also: % is scaled to controls: 0 for no effect and ±100 for the full control effect; nearly all actives have a fitted effect of over 65% in size
Target sequence (O75874 whole entry R132H, stated change not applied): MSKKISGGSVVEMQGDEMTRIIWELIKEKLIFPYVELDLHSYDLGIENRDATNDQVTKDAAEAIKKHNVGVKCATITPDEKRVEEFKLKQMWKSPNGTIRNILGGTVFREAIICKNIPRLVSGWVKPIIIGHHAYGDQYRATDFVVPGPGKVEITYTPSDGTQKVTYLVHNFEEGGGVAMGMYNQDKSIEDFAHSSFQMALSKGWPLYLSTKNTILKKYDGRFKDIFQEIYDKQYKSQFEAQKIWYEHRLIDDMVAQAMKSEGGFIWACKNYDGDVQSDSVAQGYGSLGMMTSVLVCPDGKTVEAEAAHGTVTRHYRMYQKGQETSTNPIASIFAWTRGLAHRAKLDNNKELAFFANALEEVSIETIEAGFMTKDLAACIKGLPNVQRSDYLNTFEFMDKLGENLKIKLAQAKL
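IDH1-R132H (0.5 ug/mL) preincubated 30 min with compound, then NADPH (0.016 mM) and alpha-KG (2 mM) added; 80 min at RT, pH 7.5. Remaining NADPH coupled via diaphorase/resazurin to fluorescence (540/590 nm); concentration-response curves normalized to no-enzyme control.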
AT treatment – candidate therapy for ataxia-telangiectasia; Potency, µM (series often up to 57.5 µM), inactives show top-dose activation, actives largely listed as activators; F2112 A-T fibroblasts, KAP-1 phosphorylation AlphaLISA; neocarzinostatin DNA damage 30 min before lysis; actives 0.19% (n = 320,000); also: % of control where 0% means no effect; nearly all actives have a fitted effect of over 45% in size
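hTERT-immortalized A-T patient fibroblasts (F2112), 500 cells/well in OPTI-MEM, 1% FBS, got compounds for 60 min, then NCS for 30 min at 37C. Lysates were then assayed for phospho-KAP-1 by AlphaLISA (anti-pKAP1 donor, anti-KAP1 acceptor beads), 6 hr at 25C.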
An asterisk follows results filed as active; [ ] = remark or other dose. Calls follow the shape of the dose curve; as a rule, active = well fitted curve in the direction sought with a large enough effect; inconclusive = small, poorly fitted or top-dose-only effect, or another doubt; inactive = no such curve, though single readings can be large; an effect the other way counts as inactive or inconclusive. Potency is read from the fitted curve at half-maximal effect.

For O=[N+]([O-])c1ccc(O)c2ncccc12 the results were HttQ103 aggreg 3.5µM*, NPSR antag -31%, HTT ATP protect -289%, mIDH1 inhibitor 13% and AT treatment -7%.
For Nc1ccc2cc3ccc(N)cc3nc2c1 the results were HttQ103 aggreg 13µM* and HTT ATP protect -17%.
`COc1ccc(OC)c(-c2c3cc(O)c(=O)cc-3oc3cc(O)c(O)cc23)c1` gave HttQ103 aggreg 5µM*, NPSR antag -26%, mIDH1 inhibitor 40µM* and AT treatment 0%.
For CN(C)S(=O)(=O)c1ccc2c(c1)nc(CCC(=O)NCc1ccc(Cl)cc1)n2C the results were HttQ103 aggreg inconclusive, NPSR antag -8%, HTT ATP protect 0.63µM*, mIDH1 inhibitor 0% and AT treatment 3%.
`O=C(CCl)Nc1cn(-c2ccccc2)nc1-c1ccccc1` gave HttQ103 aggreg 22µM*, NPSR antag -19%, HTT ATP protect -192%, mIDH1 inhibitor -1% and AT treatment -3%.
For C=C1C[C@@]23C[C@@]1(O)CC[C@@H]2[C@]12C=C[C@@H](O)[C@](C)(C(=O)O1)[C@@H]2[C@@H]3C(=O)O the results were HTT ATP protect -9%[1.9 µM].
`C[C@@H]1CC2[C@@H]3C[C@H](F)C4=CC(=O)C(Cl)=C[C@]4(C)[C@@]3(F)[C@H](O)C[C@]2(C)[C@@]1(O)C(=O)CO` (some centres not stated) gave HttQ103 aggreg 10% and HTT ATP protect -72%.
For Nc1nc(N)c(N=Nc2ccc(C(=O)O)c(O)c2)c(N)n1 the results were HTT ATP protect -33%[10 µM].
CCOC(=O)/C(C#N)=C\c1cccnc1 was read as HttQ103 aggreg 17%, NPSR antag 15%, HTT ATP protect 26%, mIDH1 inhibitor -2% and AT treatment -1%.
`COc1ccc(OC)c2c(=S)c3ccccc3[nH]c12` gave HTT ATP protect -7%.
CN(C)CCCN=c1c2ccccc2n(C)c2[nH]c(=O)n(C)c(=O)c12 was read as HTT ATP protect -65%[10 µM].
CN(C)CC(C(=O)c1ccccc1)c1ccccc1 (configuration not stated) was read as HttQ103 aggreg inconclusive, NPSR antag -22%[46.1 µM], HTT ATP protect 11%[10 µM], mIDH1 inhibitor 7% and AT treatment 32µM*.
CC(C)c1onc(C(=O)NC(C)c2ccccc2)c1[N+](=O)[O-] (configuration not stated) was read as HttQ103 aggreg 4.5µM*, NPSR antag 13%, HTT ATP protect -41%, mIDH1 inhibitor -1% and AT treatment -4%.
CNC(=O)COC(=O)c1ccc(Cl)c(S(=O)(=O)N2CCCC2)c1 was read as HttQ103 aggreg inconclusive, NPSR antag 12%, HTT ATP protect 2.8µM*, mIDH1 inhibitor -4% and AT treatment -6%.
For c1ccc(-c2cn3nc(-c4ccccc4)c(-c4ccccc4)nc3n2)cc1 the results were HttQ103 aggreg -28%, NPSR antag -17%[46.1 µM], HTT ATP protect -57%, mIDH1 inhibitor 3% and AT treatment 33%.
COC(=O)CNC(c1ccccc1)c1cc(Br)ccc1NC(C)=O (configuration not stated) was read as HttQ103 aggreg -3%[9.22 µM], NPSR antag -18%, HTT ATP protect 3.2µM*, mIDH1 inhibitor 6% and AT treatment 7%.
For Cc1ccccc1-c1nc(P(=O)(c2ccccc2)c2ccccc2)c(N2CCOCC2)o1 the results were HttQ103 aggreg -6%[9.22 µM], NPSR antag 51%, HTT ATP protect -7%[10 µM], mIDH1 inhibitor 4% and AT treatment 6%.
CC1=NN2C(=N)/C(=C\c3cc(C)n(-c4ccc(C)cc4)c3C)C(=O)N=C2S1 was read as HttQ103 aggreg 8%[9.22 µM], NPSR antag 13µM*, HTT ATP protect -15%[10 µM], mIDH1 inhibitor 3% and AT treatment 5%.
`COc1cccc(C(C(=O)NC2CCCCC2)N(C(=O)c2ccco2)c2ccc(-n3cnnn3)c(C)c2)c1` (configuration not stated) gave HttQ103 aggreg -1%, NPSR antag -11%[46.1 µM], HTT ATP protect 13%[10 µM], mIDH1 inhibitor -1% and AT treatment -2%.
`CCOC(=O)N1CCN(Cc2nnc(-c3ccccc3C)o2)CC1` gave mIDH1 inhibitor 2% and AT treatment 20µM*.
`COc1ccc(S(=O)(=O)Nc2cc(S(=O)(=O)c3ccccc3)c(O)cc2C)cc1` gave mIDH1 inhibitor -4% and AT treatment -7%.
For COc1ccccc1OC[C@H](O)CN1CCN(CC(=O)Nc2c(C)cccc2C)CC1 the results were HTT ATP protect 1%[1.9 µM].
CS(=O)(=O)c1nc(-c2cccs2)cc(C(F)(F)F)n1 was read as HttQ103 aggreg 7.1µM*, NPSR antag 3.2µM*, HTT ATP protect -99% and AT treatment -7%.
Screening CC1CCCCN1CCCNC(=O)Cn1ncc2c3ccccc3n(C)c2c1=O (configuration not stated) returned mIDH1 inhibitor 18%.
`CC(=O)NC(c1ccc(C)cc1)c1cc([N+](=O)[O-])c2cccnc2c1O` (configuration not stated) gave HttQ103 aggreg inconclusive, NPSR antag -12%, HTT ATP protect -65%[10 µM], mIDH1 inhibitor -16% and AT treatment -5%.
`c1ccc(-c2nc(N3CCN(c4ccccc4)CC3)nc(-n3ccnc3)n2)cc1` gave HttQ103 aggreg 14µM*, NPSR antag inconclusive, HTT ATP protect -28%, mIDH1 inhibitor -1% and AT treatment 4%.
Screening Cc1cc(C)c(S(=O)(=O)NCCc2ccncc2)c(C)c1 returned mIDH1 inhibitor 0% and AT treatment 13%.
`N#CC(C#N)=c1ccc2c(c1)N1C3=C(CCCC3)CC3CCCCC31N=2` (configuration not stated) gave HttQ103 aggreg 0%, NPSR antag 13µM*, HTT ATP protect 7%[10 µM], mIDH1 inhibitor 0% and AT treatment 0%.
Screening Nc1c(C(O)(C(F)(F)F)C(F)(F)F)ccc2ccccc12 returned HttQ103 aggreg 12%, NPSR antag -6%[46.1 µM], HTT ATP protect 1%, mIDH1 inhibitor 9% and AT treatment 28µM*.
CO[C@H]1/C=C/O[C@@]2(C)Oc3c(C)c(O)c4c(O)c(c(/C=N\N5CCN(C6CCCC6)CC5)c(O)c4c3C2=O)NC(=O)/C(C)=C\C=C\[C@H](C)[C@H](O)[C@@H](C)[C@@H](O)[C@@H](C)[C@H](OC(C)=O)[C@@H]1C was read as HttQ103 aggreg -32% and HTT ATP protect -65%.
